Reference: PubChem BioAssay (Tox21)
Records with an inconclusive call do not appear. The source made the active and inactive calls. Unless noted, calls follow the shape of the dose curve; as a rule, active = well fitted curve in the direction sought with a large enough effect in the repeat runs; inconclusive = weak or mixed curves; inactive = no such curve, though single readings can be large; an effect the other way counts as inactive or inconclusive.

Legend:
[1] = qHTS assay to identify aromatase inhibitors - cell viability counter screen (AID 743084);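 also: cells stimulated with testosterone during compound exposure; nearly all actives have a fitted effect of over 55% in size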
[2] = molecular target: Peroxisome proliferator-activated receptor gamma (Homo sapiens) (UniProt P37231); experiment: qHTS assay to identify small molecule agonists of the peroxisome proliferator-activated receptor gamma (PPARg) signaling pathway (AID 743094; active = well fitted activation curve with a large enough effect in the signal ratio in the repeat runs, not every such curve was filed as active; the % refers to the signal ratio)
Peroxisome proliferator-activated receptor gamma (Homo sapiens), sequence (P37231 whole entry, looked up): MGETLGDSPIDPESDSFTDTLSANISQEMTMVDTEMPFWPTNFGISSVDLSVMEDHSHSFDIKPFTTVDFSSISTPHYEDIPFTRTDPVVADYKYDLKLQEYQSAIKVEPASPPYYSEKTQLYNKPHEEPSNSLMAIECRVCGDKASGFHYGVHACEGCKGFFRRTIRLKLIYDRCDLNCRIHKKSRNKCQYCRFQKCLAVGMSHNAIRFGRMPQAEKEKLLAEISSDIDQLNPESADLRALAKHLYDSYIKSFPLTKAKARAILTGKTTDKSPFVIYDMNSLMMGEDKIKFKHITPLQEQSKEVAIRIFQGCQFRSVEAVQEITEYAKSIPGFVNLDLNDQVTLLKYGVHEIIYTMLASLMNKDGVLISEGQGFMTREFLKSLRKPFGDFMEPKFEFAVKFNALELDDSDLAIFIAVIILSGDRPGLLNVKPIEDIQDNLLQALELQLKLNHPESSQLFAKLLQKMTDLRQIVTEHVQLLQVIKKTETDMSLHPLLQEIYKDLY
Outline: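 Compounds dissolved in DMSO were added to PPARg UAS-bla HEK293H cells for 17 h at 37C, and reporter expression was quantified by fluorescence intensity after 1 h with LiveBLAzer B/G FRET substrate.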

[3] = molecular target: Peroxisome proliferator-activated receptor gamma (Homo sapiens) (UniProt P37231); experiment: qHTS assay to identify small molecule antagonists of the peroxisome proliferator-activated receptor gamma (PPARg) signaling pathway (AID 743191; calls by dose curve; also: series mostly up to about 63 µM; nearly all actives have a fitted effect of over 30% in size)
Outline: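 GeneBLAzer PPARg UAS-bla HEK293H cells, 5 h post-plating, exposed to compounds 17 h at 37C. LiveBLAzer B/G FRET substrate added for 1 h at room temperature; beta-lactamase reporter read by fluorescence intensity.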

[4] = qHTS assay to identify small molecule antagonists of the peroxisome proliferator-activated receptor gamma (PPARg) signaling pathway - cell viability counter screen (AID 743194); settings: Potency: co-treated with 50 nM rosiglitazone; also: nearly all actives have a fitted effect of over 55% in size
Outline: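 Cytotoxicity counter screen in PPARg-bla HEK293H cells, same wells as reporter assay. Compounds plus 50 nM rosiglitazone (final) for 17 h at 37 C, then viability read by CellTiter-Glo luminescence.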

[5] = qHTS assay for small molecule agonists of the antioxidant response element (ARE) signaling pathway - cell viability counter screen (AID 743203; calls by dose curve; also: nearly all actives have a fitted effect of over 55% in size)
Outline: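 Following 16 hrs of compound treatment at 37C, HepG2 cells with an ARE-controlled beta-lactamase gene were lysed with CellTiter-Glo. Luminescence was read after 30 min at room temperature.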

[6] = qHTS assay for small molecule activators of the heat shock response signaling pathway - cell viability counter screen (AID 743209); also: nearly all actives have a fitted effect of over 50% in size
Outline: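 Readout: CellTiter-Glo luminescence, 30 min at room temperature. System: HSE-bla HeLa cells, 1500/well, plated overnight. Treatment: compounds in DMSO, 5 h at 37 C.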

[7] = qHTS assay for small molecule activators of the heat shock response signaling pathway (AID 743210; active = well fitted activation curve with a large enough effect in the signal ratio in the repeat runs, with a control signal flat, not every such curve was filed as active; the % refers to the signal ratio; also: series mostly up to about 63 µM)
Outline: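 HSE-bla HeLa cells (beta-lactamase reporter under heat shock response elements), plated overnight, then exposed to compounds 5 h at 37 C; LiveBLAzer B/G FRET substrate added, 2.5 h at room temperature, fluorescence intensity read.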

[8] = qHTS assay to identify small molecule agonists of the peroxisome proliferator-activated receptor delta (PPARd) signaling pathway - cell viability counter screen (AID 743211); also: nearly all actives have a fitted effect of over 55% in size
Outline: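 Luminescent ATP viability assay (CellTiter-Glo, 30 min RT) in UAS-bla HEK293H cells carrying the PPAR delta reporter construct, 3000 cells/well, after a 17 h compound treatment at 37 C.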

[9] = molecular target: Peroxisome proliferator-activated receptor delta (Homo sapiens) (UniProt Q03181); experiment: qHTS assay to identify small molecule agonists of the peroxisome proliferator-activated receptor delta (PPARd) signaling pathway (AID 743212; calls by dose curve)
Peroxisome proliferator-activated receptor delta (Homo sapiens), sequence (Q03181 whole entry, looked up): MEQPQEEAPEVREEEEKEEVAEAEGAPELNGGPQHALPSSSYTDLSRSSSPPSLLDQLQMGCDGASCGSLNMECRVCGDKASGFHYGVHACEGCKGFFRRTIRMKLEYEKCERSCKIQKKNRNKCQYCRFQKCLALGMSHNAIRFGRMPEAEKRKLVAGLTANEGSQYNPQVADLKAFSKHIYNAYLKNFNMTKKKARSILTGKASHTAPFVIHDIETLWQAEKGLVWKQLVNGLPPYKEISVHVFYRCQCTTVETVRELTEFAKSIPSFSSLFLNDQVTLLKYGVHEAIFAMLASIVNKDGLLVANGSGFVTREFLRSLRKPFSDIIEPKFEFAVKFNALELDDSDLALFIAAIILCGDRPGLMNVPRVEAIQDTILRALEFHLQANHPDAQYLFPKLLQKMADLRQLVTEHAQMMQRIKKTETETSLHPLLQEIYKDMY
Outline: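 GeneBLAzer UAS-bla HEK293H cells carrying a PPARδ construct were exposed to compounds at 37 °C. Beta-lactamase activity was read by FRET fluorescence after 2 h at room temperature with LiveBLAzer B/G substrate.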

[10] = qHTS assay to identify small molecule antagonists of the peroxisome proliferator-activated receptor delta (PPARd) signaling pathway - cell viability counter screen (AID 743213); also: nearly all actives have a fitted effect of over 50% in size
Outline: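 CellTiter-Glo was added to PPARd-bla HEK293H wells following 17 h compound treatment in the presence of 300 nM L165041. Luminescence was recorded after 30 min at room temperature.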

[11] = molecular target: Peroxisome proliferator-activated receptor delta (Homo sapiens) (UniProt Q03181); experiment: qHTS assay to identify small molecule antagonists of the peroxisome proliferator-activated receptor delta (PPARd) signaling pathway (AID 743215; active = well fitted inhibition curve with a large enough effect in the signal ratio in the repeat runs, not every such curve was filed as active; the % refers to the signal ratio;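 also: cells stimulated with agonist L165041 at 300 nM final during compound exposure; series mostly up to about 62 µM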)
Outline: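 HEK293H UAS-bla, PPARd; agonist L165041 300 nM final with cpd in DMSO; 37 C 17 h; FRET substrate, RT 2 h; fluorescence intensity.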

[12] = molecular target: Bile acid receptor (Homo sapiens) (UniProt Q96RI1); experiment: qHTS assay to identify small molecule antagonists of the farnesoid-X-receptor (FXR) signaling pathway (AID 743217; active = well fitted inhibition curve with a large enough effect in the signal ratio in the repeat runs, not every such curve was filed as active; the % refers to the signal ratio)
Bile acid receptor (Homo sapiens), sequence (Q96RI1 whole entry, looked up): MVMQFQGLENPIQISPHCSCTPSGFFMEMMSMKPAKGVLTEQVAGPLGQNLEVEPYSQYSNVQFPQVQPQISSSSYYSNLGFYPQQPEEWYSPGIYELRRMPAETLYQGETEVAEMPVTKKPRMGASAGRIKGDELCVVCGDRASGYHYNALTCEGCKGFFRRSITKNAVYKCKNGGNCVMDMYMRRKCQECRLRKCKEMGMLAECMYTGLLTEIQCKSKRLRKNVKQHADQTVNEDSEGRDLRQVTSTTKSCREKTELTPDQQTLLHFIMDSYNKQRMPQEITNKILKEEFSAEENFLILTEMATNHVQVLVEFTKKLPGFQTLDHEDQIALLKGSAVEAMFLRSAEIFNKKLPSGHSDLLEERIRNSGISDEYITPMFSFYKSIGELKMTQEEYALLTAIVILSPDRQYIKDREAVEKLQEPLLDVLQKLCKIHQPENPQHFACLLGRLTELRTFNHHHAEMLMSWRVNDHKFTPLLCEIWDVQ
Outline: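 GeneBLAzer FXR-UAS-bla HEK 293T, CDCA-stimulated (50 uM final). Compound treatment 16 h, 37 °C. Detection: beta-lactamase cleavage of B/G FRET substrate, fluorescence.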

[13] = qHTS assay to identify small molecule agonists of the farnesoid-X-receptor (FXR) signaling pathway - cell viability counter screen (AID 743218); also: nearly all actives have a fitted effect of over 45% in size
Outline: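 Parallel cytotoxicity test: compound-treated (16 h, 37 C) HEK 293T FXR-bla reporter cells were lysed with CellTiter-Glo and luminescence recorded.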

[14] = molecular target: Bile acid receptor (Homo sapiens) (UniProt Q96RI1); experiment: qHTS assay to identify small molecule agonists of the farnesoid-X-receptor (FXR) signaling pathway (AID 743220; active = well fitted activation curve with a large enough effect in the signal ratio in the repeat runs, not every such curve was filed as active; the % refers to the signal ratio)
Outline: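 Beta-lactamase reporter under UAS control in GeneBLAzer FXR HEK 293T cells (5000/well) measured with LiveBLAzer FRET substrate after 2 h at room temperature. Compound exposure lasted 16 h at 37C.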

[15] = qHTS assay to identify small molecule antagonists of the farnesoid-X-receptor (FXR) signaling pathway - cell viability counter screen (AID 743221; active = well fitted cell-killing curve with a large enough effect in the repeat runs, not every such curve was filed as active; also: nearly all actives have a fitted effect of over 50% in size)
Outline: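 In GeneBLAzer FXR-UAS-bla HEK 293T cells stimulated with 50 uM chenodeoxycholic acid (final), compounds acted for 16 h at 37 C. Viability was assessed afterwards by CellTiter-Glo luminescence.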

[16] = molecular target: Vitamin D3 receptor (Homo sapiens) (UniProt P11473); experiment: qHTS assay to identify small molecule agonists of the vitamin D receptor (VDR) signaling pathway (AID 743222; calls by dose curve)
Vitamin D3 receptor (Homo sapiens), sequence (P11473 whole entry, looked up): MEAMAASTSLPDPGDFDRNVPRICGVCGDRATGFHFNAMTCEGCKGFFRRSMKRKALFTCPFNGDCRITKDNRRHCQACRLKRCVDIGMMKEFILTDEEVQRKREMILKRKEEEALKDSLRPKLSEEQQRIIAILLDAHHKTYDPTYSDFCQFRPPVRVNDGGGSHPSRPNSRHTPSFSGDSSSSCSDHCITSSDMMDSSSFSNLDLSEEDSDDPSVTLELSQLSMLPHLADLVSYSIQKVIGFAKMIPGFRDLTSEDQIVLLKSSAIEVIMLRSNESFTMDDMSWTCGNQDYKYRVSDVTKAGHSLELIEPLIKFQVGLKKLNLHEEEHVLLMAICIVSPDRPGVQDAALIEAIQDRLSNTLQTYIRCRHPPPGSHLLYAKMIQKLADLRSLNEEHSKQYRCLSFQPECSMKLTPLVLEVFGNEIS
Outline: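 In VDR-bla cells, compound-induced beta-lactamase expression is quantified by FRET substrate fluorescence. Treatment lasts 16 h at 37C; substrate develops 2 h at room temperature.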

[17] = molecular target: Vitamin D3 receptor (Homo sapiens) (UniProt P11473); experiment: qHTS assay to identify small molecule antagonists of the vitamin D receptor (VDR) signaling pathway (AID 743223; active = well fitted inhibition curve with a large enough effect in the signal ratio in the repeat runs, not every such curve was filed as active; the % refers to the signal ratio)
Outline: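 Agonist 1alpha,25-dihydroxyvitamin D3 (3 nM in well) was added with each compound to VDR-bla cells preincubated 4 h. Cells stood 16 h at 37C, then FRET substrate 2 h at room temperature; fluorescence intensity recorded.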

[18] = qHTS assay for small molecule agonists of the antioxidant response element (ARE) signaling pathway (AID 743202; active = well fitted activation curve with a large enough effect in the signal ratio in the repeat runs, not every such curve was filed as active; the % refers to the signal ratio)
Outline: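 ARE-bla HepG2 cells (beta-lactamase reporter under the antioxidant response element), plated 5 hours, then exposed to compounds 16 hours at 37 C. LiveBLAzer B/G FRET substrate added for 2 hours at room temperature; fluorescence intensity read.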

[19] = qHTS assay to identify small molecule that activate the aryl hydrocarbon receptor (AhR) signaling pathway - cell viability counter screen (AID 743086);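 also: HepG2 liver cells carrying the AhR DRE luciferase reporter; series mostly up to about 70 µM; nearly all actives have a fitted effect of over 45% in size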
Outline: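 HepG2-AhR-luc (HG2L7.5c1) cells, 4000/well, treated 24 h at 37 C with compound; viability measured as CellTiter-Fluor fluorescence after 30 min in the same wells as the luciferase read.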

Measured: Potency

CCC(Br)(CC)C(=O)NC(N)=O
inactive: [1] | [2] | [3] | [4] | [5] | [6] | [7] | [8] | [9] | [10] | [11] | [12] | [13] | [14] | [15] | [16]

O=Cc1ccc2c(c1)OCO2
inactive: [1] | [2] | [4] | [5] | [6] | [8] | [9] | [10] | [11] | [12] | [14] | [15] | [16] | [17]

Clc1ccc(C2(Cn3cncn3)CC(Br)CO2)c(Cl)c1 (configuration not stated)
inactive: [1] | [2] | [3] | [4] | [18] | [5] | [6] | [7] | [8] | [9] | [10] | [11] | [13] | [14] | [15] | [16] | [17]

OCCCBr
inactive: [1] | [19] | [2] | [4] | [7] | [8] | [13]

N#C/C(N)=C(/N)C#N
inactive: [1] | [2] | [4] | [5] | [6] | [7] | [8] | [9] | [10] | [11] | [12] | [13] | [14] | [15] | [16]

C=CCOC(C)=O
inactive: [1] | [2] | [4] | [18] | [5] | [6] | [7] | [8] | [10] | [12] | [13] | [14] | [15] | [16] | [17]

BrCC(Br)C1CCC(Br)C(Br)C1 (configuration not stated)
inactive: [1] | [2] | [3] | [4] | [5] | [6] | [7] | [8] | [15]

O=C1C(=O)c2cccc3cccc1c23
inactive: [1] | [19] | [2] | [5] | [9] | [10] | [11] | [13] | [15]

CCCCCCC#N
inactive: [1] | [19] | [3] | [5] | [7] | [8] | [9] | [10] | [11] | [12] | [13] | [14] | [15] | [16]

O=C(NC(=O)c1c(F)cccc1F)Nc1ccc(OC(F)(F)C(F)OC(F)(F)F)c(Cl)c1 (configuration not stated)
inactive: [1] | [19] | [2] | [4] | [5] | [6] | [8] | [10] | [11] | [15] | [16]
